Test systems include SK-MEL-2 melanoma; EKVX NSCLC; SN12C renal; UO-31 renal; TK-10 renal; ACHN renal; CAKI-1 renal; A498 renal; CCRF-CEM leukemia; MOLT-4 leukemia; SR leukemia; OVCAR-8 ovarian; OVCAR-5 ovarian; OVCAR-4 ovarian; SK-OV-3 ovarian; IGROV1 ovarian; OVCAR-3 ovarian; HS 578T breast; NCI/ADR-RES ovarian; RPMI-8226 leukemia.
Common to all, as to assay: NCI-60 one-dose screen, 48 h (100 = growth as untreated, 0 = no growth, -100 = all killed)
Common to all, as to conditions: 10 µM unless noted

About 83,000 compounds went through this panel and 20% of them were active in at least one assay; those are over-represented in the sample as a whole.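 Single-dose data. Exposure time 48 hours. Values below 10 considered active.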 Unmarked numbers belong to inactive results. Calls of active or inactive are those of the source.

On to `c1cc(C2CCCCC2)ccc1-c1cnc2nonc2n1`, for which the growth in the experiment with SK-MEL-2 melanoma was 8.16% (active); in the experiment on EKVX NSCLC, 37.3%; in the experiment with SN12C renal, 19.5%; with UO-31 renal, 29%; in the experiment on TK-10 renal, 15.6%; with ACHN renal, 34.6%. Also, the growth in the experiment on CAKI-1 renal was 34.2%; in the experiment with A498 renal, 9.62% (active); with CCRF-CEM leukemia, 3.66% (active); in the experiment on MOLT-4 leukemia, -5.4% (active); in the experiment on SR leukemia, 4.98% (active); in the experiment with OVCAR-8 ovarian, 8.93% (active). Further, the growth is 25.7% in the experiment on OVCAR-5 ovarian; 43.9% with OVCAR-4 ovarian; 33.5% with SK-OV-3 ovarian; 34.8% in the experiment on IGROV1 ovarian; 1.51% (active) in the experiment on OVCAR-3 ovarian; 58.1% in the experiment on HS 578T breast. In the experiment with NCI/ADR-RES ovarian, the growth was -3.11% (active).

`Clc1ccc(-c2nc(-c3cccs3)no2)cc1`: the growth with SK-MEL-2 melanoma is 103%; in the experiment with EKVX NSCLC, 85.4%; in the experiment with SN12C renal, 100%; in the experiment with UO-31 renal, 71.3%; with TK-10 renal, 74.6%; with ACHN renal it was 101%. Besides, the growth was 99.5% in the experiment on CAKI-1 renal; 108% with A498 renal; 91.9% in the experiment with CCRF-CEM leukemia; 96.3% in the experiment with MOLT-4 leukemia; 101% with SR leukemia; 95.3% in the experiment on RPMI-8226 leukemia. Besides, the growth in the experiment with OVCAR-8 ovarian was 101%; in the experiment on SK-OV-3 ovarian, 99.2%; in the experiment with IGROV1 ovarian, 77.1%; with OVCAR-3 ovarian, 103%; with HS 578T breast it was 99.5%; with NCI/ADR-RES ovarian, 103%.

`CCCCc1nc(Cl)c(C2CC(c3ccc(S(N)(=O)=O)cc3)=NN2c2cc(Cl)cc(Cl)c2)[nH]1` (centres undefined): the growth in the experiment on SK-MEL-2 melanoma was 47.2%; with EKVX NSCLC it was 51.3%; with SN12C renal, 48.6%; with UO-31 renal, 58.3%; in the experiment on TK-10 renal, 84.6%; with ACHN renal, 59.7%. The growth is 40.5% in the experiment with CAKI-1 renal; 81.7% in the experiment with A498 renal; 26.2% in the experiment with CCRF-CEM leukemia; 12.3% in the experiment on MOLT-4 leukemia; 0.947% (active) in the experiment with SR leukemia; 47.1% in the experiment with OVCAR-8 ovarian. For the same molecule, the growth was 65.7% in the experiment with OVCAR-5 ovarian; 51.4% with OVCAR-4 ovarian; 69.6% in the experiment with SK-OV-3 ovarian; 65.6% with IGROV1 ovarian; 45% with OVCAR-3 ovarian; 36.9% with HS 578T breast.

For `Cc1cc(C#Cc2ccc(C(C)(C)C)cc2)ccc1-n1c(/C=C/c2c(Cl)cccc2Cl)nc2ccccc2c1=O`, the growth in the experiment with SK-MEL-2 melanoma is 120%; with EKVX NSCLC, 89.9%; in the experiment with SN12C renal it was 104%; in the experiment with UO-31 renal, 77.2%; with TK-10 renal, 99.1%; with ACHN renal, 96.2%. Further, the growth in the experiment on CAKI-1 renal is 83.9%; in the experiment with A498 renal, 104%; in the experiment with CCRF-CEM leukemia it was 95.9%; in the experiment with MOLT-4 leukemia, 86.9%; in the experiment with SR leukemia it was 88.1%; in the experiment with RPMI-8226 leukemia, 91.5%. For the same molecule, the growth in the experiment with OVCAR-8 ovarian was 115%; in the experiment with OVCAR-4 ovarian, 134%; in the experiment with SK-OV-3 ovarian, 106%; with IGROV1 ovarian, 103%; with OVCAR-3 ovarian it was 94.3%; in the experiment with NCI/ADR-RES ovarian, 103%.

For the molecule `CO[C@H](C(=O)[C@@H](O)[C@@H](C)O)[C@@H]1Cc2cc3cc(O[C@H]4C[C@@H](O[C@H]5C[C@@H](O)[C@H](O)C(C)O5)[C@H](O)C(C)O4)c(C)c(O)c3c(O)c2C(=O)[C@H]1O[C@H]1C[C@@H](O[C@H]2C[C@@H](O[C@H]3C[C@](C)(O)C(=O)C(C)O3)[C@@H](O)C(C)O2)[C@H](O)C(C)O1` (some centres undefined), the growth is -57.6% (active) with SK-MEL-2 melanoma; 0.189% (active) with EKVX NSCLC; 13.6% in the experiment on SN12C renal; -11.3% (active) in the experiment on UO-31 renal; -10.9% (active) with TK-10 renal; 2.84% (active) in the experiment with ACHN renal. The growth in the experiment with CAKI-1 renal is 1.12% (active); in the experiment with A498 renal, -33% (active); with CCRF-CEM leukemia, 10.3%; in the experiment with MOLT-4 leukemia it was 1.04% (active); in the experiment with SR leukemia, 8.44% (active); in the experiment on RPMI-8226 leukemia, -21% (active). Also, the growth was 2.48% (active) in the experiment with OVCAR-8 ovarian; 8.45% (active) in the experiment with OVCAR-4 ovarian; 9.52% (active) in the experiment with SK-OV-3 ovarian; 12.2% in the experiment with IGROV1 ovarian; -12.5% (active) with OVCAR-3 ovarian; -13.8% (active) with HS 578T breast. Besides, the growth in the experiment with NCI/ADR-RES ovarian is 76%.

Consider `CCN1C(=O)N(CC)C2C1NN=c1s/c(=C\c3ccco3)c(=O)n12` (centres undefined), for which the growth in the experiment on SK-MEL-2 melanoma is 30%; with EKVX NSCLC, 36.3%; with SN12C renal, 47.5%; with UO-31 renal it was 60%; with TK-10 renal it was 57.6%; with ACHN renal, 54.9%. The growth with CAKI-1 renal was 46%; in the experiment with A498 renal, 21.5%; in the experiment with CCRF-CEM leukemia, 10%; with MOLT-4 leukemia it was 31.7%; in the experiment on SR leukemia, 17%; in the experiment on OVCAR-8 ovarian it was 27.8%. Moreover, the growth with OVCAR-5 ovarian is 36.7%; in the experiment with OVCAR-4 ovarian it was 63.3%; with SK-OV-3 ovarian, 31.6%; in the experiment on IGROV1 ovarian, 36.9%; in the experiment with OVCAR-3 ovarian, -12% (active); in the experiment with HS 578T breast, 29.6%. The growth in the experiment with NCI/ADR-RES ovarian was 9.31% (active).

For `O=C(c1ccccc1)C1OC1C(=O)c1ccccc1` (centres undefined), the growth with SK-MEL-2 melanoma is 34%; with EKVX NSCLC, 81.3%; in the experiment with SN12C renal, 28.2%; with UO-31 renal, 60.1%; in the experiment with TK-10 renal it was 36.9%; in the experiment with ACHN renal it was 33.1%. Moreover, the growth is 14.6% in the experiment with CAKI-1 renal; 95.6% in the experiment on A498 renal; 12.1% in the experiment with CCRF-CEM leukemia; 45.6% with MOLT-4 leukemia; 14.3% in the experiment on SR leukemia; 25.4% with OVCAR-8 ovarian. The growth with OVCAR-5 ovarian was 30.2%; in the experiment on OVCAR-4 ovarian it was 60.1%; with SK-OV-3 ovarian, 54.3%; in the experiment on IGROV1 ovarian, 24.6%; in the experiment on OVCAR-3 ovarian, 35.2%; in the experiment with HS 578T breast, 54.2%. Moreover, the growth in the experiment on NCI/ADR-RES ovarian is -18.5% (active).

For the molecule `COc1ccc(-n2c(COc3ccc(F)cc3)n[nH]c2=S)cc1`, the growth in the experiment on SK-MEL-2 melanoma is 33.1%; with EKVX NSCLC, 107%; in the experiment with SN12C renal it was 84.4%; in the experiment with UO-31 renal, 107%; in the experiment on TK-10 renal, 101%; in the experiment with ACHN renal, 99.7%. Moreover, the growth was 104% in the experiment on CAKI-1 renal; 108% in the experiment on A498 renal; 143% in the experiment with CCRF-CEM leukemia; 114% in the experiment with MOLT-4 leukemia; 120% in the experiment with SR leukemia; 112% in the experiment on OVCAR-8 ovarian. Moreover, the growth was 110% in the experiment with OVCAR-5 ovarian; 105% with OVCAR-4 ovarian; 109% in the experiment with SK-OV-3 ovarian; 96.4% with IGROV1 ovarian; 103% in the experiment on OVCAR-3 ovarian; 108% with HS 578T breast. Moreover, the growth in the experiment on NCI/ADR-RES ovarian is 103%.

The values above are taken from PubChem BioAssay (NCI).
